Read-out in assay [1]: Transforming growth factor beta 1 (TGFb1), TGFB1 (gene 7040)
Description: BSK_KF3CT_TGFb1: BioMAP Diversity Plus: KF3CT Assay for Transforming growth factor beta 1 (TGFb1) Biomarker Activity (AID 2283072). Particulars: primary human keratinocytes with fibroblasts; actives raise or lower the signal. In outline:
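ELISA quantifies TGF-b1 at 24 h post-dose in a primary human skin co-culture of keratinocytes and fibroblasts, with gain or loss judged against DMSO. Parallel SRB total-protein staining flags overt cytotoxicity.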

Read-out in assay [2]: C-C motif chemokine 2 (Homo sapiens) (UniProt P13500)
The experiment in a line: BSK_KF3CT_MCP1: BioMAP Diversity Plus: KF3CT Assay for Monocyte Chemoattractant Protein 1 (MCP1/CCL2) Biomarker Activity (AID 2283073). Particulars: primary human keratinocytes with fibroblasts; actives raise or lower the signal. In outline: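 Human keratinocyte plus foreskin fibroblast primary co-culture exposed to chemical for 24 h. MCP-1 levels measured by ELISA. Bidirectional curve fitting relative to DMSO negative control as baseline.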

Read-out in assay [3]: Matrix Metallopeptidase 9 (MMP9), MMP9 (gene 4318)
The experiment in a line: BSK_KF3CT_MMP9: BioMAP Diversity Plus: KF3CT Assay for Matrix Metallopeptidase 9 (MMP9) Biomarker Activity (AID 2283074). Particulars: primary human keratinocytes with fibroblasts; actives raise or lower the signal. In outline: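 ELISA read-out of MMP-9 at 24 h post-dosing in a co-culture of human skin keratinocytes and foreskin fibroblasts. Gain or loss of signal was fitted in both directions against DMSO.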

Read-out in assay [4]: urokinase plasminogen activator (uPA), PLAU (gene 5328)
Description: BSK_KF3CT_uPA: BioMAP Diversity Plus: KF3CT Assay for urokinase plasminogen activator (uPA) Biomarker Activity (AID 2283075). Particulars: primary human keratinocytes with fibroblasts; actives raise or lower the signal. Summed up: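 Skin co-culture (keratinocytes + foreskin fibroblasts), human primary; 24 h post-dose; uPA by ELISA; gain/loss fit vs DMSO baseline.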

Read-out in assay [5]: CD40, CD40 (gene 958)
The experiment in a line: BSK_LPS_CD40: BioMAP Diversity Plus: LPS Assay for CD40 Biomarker Activity (AID 2283076). Particulars: primary human HUVEC with PBMC; actives raise or lower the signal. In outline: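 Primary human umbilical vein endothelial cells co-cultured with peripheral blood mononuclear cells, LPS-stimulated, were dosed with chemical and read 24 h later. CD40 levels were measured by ELISA and fitted bidirectionally against DMSO as negative control and baseline.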

Read-out in assay [6]: E-selectin (Homo sapiens) (UniProt P16581)
Description: BSK_LPS_Eselectin: BioMAP Diversity Plus: LPS Assay for Eselectin Biomarker Activity (AID 2283077). Particulars: primary human HUVEC with PBMC; actives raise or lower the signal. In outline: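 Human umbilical vein endothelial cells co-cultured with peripheral blood mononuclear cells under LPS stimulation; E-selectin measured by ELISA 24 h after chemical dosing. Activity fitted bidirectionally against DMSO as negative control and baseline.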

Read-out in assay [7]: Interleukin-8 (IL8), CXCL8 (gene 3576)
The experiment in a line: BSK_LPS_IL8: BioMAP Diversity Plus: LPS Assay for Interleukin-8 (IL8) Biomarker Activity (AID 2283078). Particulars: primary human HUVEC with PBMC; actives raise or lower the signal. In outline:
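Human umbilical vein endothelial cells co-cultured with PBMC were stimulated with LPS; IL-8 levels were measured by ELISA 24 h after chemical dosing. Activity was fitted bidirectionally against DMSO as negative control and baseline.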

Assay [8] is described as follows: BSK_LPS_SRB: Viability Assessment in the BioMAP Diversity Plus: LPS Assay (AID 2283079).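 Also: total protein by sulforhodamine B absorbance as a cytotoxicity measure; measured one day after compound addition.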 Particulars: primary human HUVEC with PBMC. In outline:
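Human umbilical vein endothelial cells co-cultured with PBMC (LPS system) were dosed for 24 h. Total protein was stained with 0.1% sulforhodamine B after 10% TCA fixation, read at 560 nm, and fitted bidirectionally against DMSO baseline.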

Read-out in assay [9]: Interleukin-1 alpha (IL1a), IL1A (gene 3552)
Description: BSK_LPS_IL1a: BioMAP Diversity Plus: LPS Assay for Interleukin-1 alpha (IL1a) Biomarker Activity (AID 2283080). Particulars: primary human HUVEC with PBMC; actives raise or lower the signal. Summed up:
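Human umbilical vein endothelial cells co-cultured with peripheral blood mononuclear cells were LPS-stimulated and exposed to test chemicals for 24 h. IL-1 alpha was quantified by ELISA, with bidirectional curve fitting against DMSO as the negative control and baseline.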

Read-out in assay [10]: Monocyte Chemoattractant Protein-1 (MCP1), CCL2 (gene 6347)
The experiment in a line: BSK_LPS_MCP1: BioMAP Diversity Plus: LPS Assay for Monocyte Chemoattractant Protein-1 (MCP1) Biomarker Activity (AID 2283081). Particulars: primary human HUVEC with PBMC; actives raise or lower the signal. In outline:
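HUVEC plus PBMC co-culture (human primary cells, LPS system) exposed to test chemical for 24 h; MCP-1 measured by ELISA. Bidirectional curve fitting against DMSO baseline; parallel SRB total-protein staining flags overt cytotoxicity.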

The nature of assay [11]: BSK_LPS_PGE2: BioMAP Diversity Plus: LPS Assay for Prostaglandin E2 (PGE2) Biomarker Activity (AID 2283082).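 As to AC50: secreted prostaglandin E2 measured by ELISA in LPS-stimulated co-culture.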 Particulars: primary human HUVEC with PBMC; actives raise or lower the signal. Summed up:
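PGE2 release measured by ELISA in an LPS-activated co-culture of human umbilical vein endothelial cells and peripheral blood mononuclear cells, read at 24 h post-dosing. DMSO served as baseline for bidirectional curve fitting.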

Read-out in assay [12]: Macrophage colony-stimulating factor (MCSF), CSF1 (gene 1435)
Description: BSK_LPS_MCSF: BioMAP Diversity Plus: LPS Assay for Macrophage colony-stimulating factor (MCSF) Biomarker Activity (AID 2283083). Particulars: primary human HUVEC with PBMC; actives raise or lower the signal. Summed up:
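Human umbilical vein endothelial cells co-cultured with peripheral blood mononuclear cells were exposed to compound for 24 h. M-CSF levels were measured by ELISA, and bidirectional curve fitting used DMSO as the negative control and baseline.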

Read-out in assay [13]: Tissue Factor, F3 (gene 2152)
Description: BSK_LPS_TissueFactor: BioMAP Diversity Plus: LPS Assay for Tissue Factor Biomarker Activity (AID 2283084). Particulars: primary human HUVEC with PBMC; actives raise or lower the signal. In outline:
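Human umbilical vein endothelial cells co-cultured with peripheral blood mononuclear cells were dosed and stimulated with LPS. Cell-surface CD142 was quantified by ELISA at 24 h. Activity was fitted bidirectionally against DMSO baseline.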

Read-out in assay [14]: Tumor necrosis factor (Homo sapiens) (UniProt P01375)
The experiment in a line: BSK_LPS_TNFa: BioMAP Diversity Plus: LPS Assay for Tumour Necrosis Factor alpha (TNFa) Biomarker Activity (AID 2283085). Particulars: primary human HUVEC with PBMC; actives raise or lower the signal. Summed up: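 TNFa was quantified by ELISA in LPS-activated co-cultures of human endothelial cells and PBMC, 24 h post-dosing. Both increases and decreases versus DMSO were fitted.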

Read-out in assay [15]: Vascular cell adhesion molecule 1 (VCAM1), VCAM1 (gene 7412)
The experiment in a line: BSK_LPS_VCAM1: BioMAP Diversity Plus: LPS Assay for Vascular cell adhesion molecule 1 (VCAM1) Biomarker Activity (AID 2283086). Particulars: primary human HUVEC with PBMC; actives raise or lower the signal. Summed up:
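VCAM-1 quantified by ELISA in an LPS-activated co-culture of human endothelial cells and peripheral blood mononuclear cells, read 24 h post-treatment. Fitted in both directions versus DMSO; parallel SRB staining flags overt cytotoxicity.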

Read-out in assay [16]: CD40, CD40 (gene 958)
The experiment in a line: BSK_SAg_CD40: BioMAP Diversity Plus: SAg Assay for CD40 Biomarker Activity (AID 2283088). Particulars: primary human HUVEC with PBMC; actives raise or lower the signal. Summed up: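 Human umbilical vein endothelial cells co-cultured with PBMC; CD40 levels measured by ELISA with fluorescence read-out 24 h after chemical dosing. Gain or loss of signal fitted bidirectionally against DMSO baseline.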

Read-out in assay [17]: Monocyte Chemoattractant Protein-1 (MCP1), CCL2 (gene 6347)
The experiment in a line: BSK_SAg_MCP1: BioMAP Diversity Plus: SAg Assay for Monocyte Chemoattractant Protein-1 (MCP1) Biomarker Activity (AID 2283090). Particulars: primary human HUVEC with PBMC; actives raise or lower the signal. Summed up: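 Values derive from bidirectional fitting of ELISA-measured MCP1 against DMSO controls. Readings were taken 24 h after dosing human vascular endothelial cells co-cultured with peripheral blood mononuclear cells under superantigen stimulation.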

Read-out in assay [18]: E-selectin (Homo sapiens) (UniProt P16581)
Description: BSK_SAg_Eselectin: BioMAP Diversity Plus: SAg Assay for Eselectin Biomarker Activity (AID 2283091). Particulars: primary human HUVEC with PBMC; actives raise or lower the signal. Summed up:
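HUVEC co-cultured with PBMC, compound dosed then read at 24 h; E-selectin measured by ELISA. Activity fitted bidirectionally against DMSO as negative control and baseline.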

Read-out in the next assay: CD38, CD38 (gene 952)
Description: BSK_SAg_CD38: BioMAP Diversity Plus: SAg Assay for CD38 Biomarker Activity (AID 2283087). Particulars: primary human HUVEC with PBMC; actives raise or lower the signal. Summed up: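 CD38 quantified by ELISA (fluorescence) in a superantigen-activated endothelial cell–PBMC co-culture at 24 h post-dose. Activity fitted in both directions relative to DMSO; parallel SRB and Alamar Blue cytotoxicity read-outs.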

Read-out in a further assay: CD69, CD69 (gene 969)
Description: BSK_SAg_CD69: BioMAP Diversity Plus: SAg Assay for CD69 Biomarker Activity (AID 2283089).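 Also: cell surface CD69 protein quantified by ELISA with fluorescence detection.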 Particulars: primary human HUVEC with PBMC; actives raise or lower the signal. In outline: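 Primary human vascular co-culture (umbilical vein endothelium with peripheral blood mononuclear cells) exposed to test chemical for 24 h. CD69 levels quantified by fluorescence ELISA; DMSO served as negative control for bidirectional fitting.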

Calls of active or inactive are those of the source. The calls were made as follows: active = hit-call score of the fitted dose curve at least 0.9, where 1 is the maximum; inactive = score below 0.9.

From PubChem BioAssay (EPA / NIEHS) come the findings set out here.

Chain of Tumor necrosis factor (Homo sapiens) (P01375 whole entry, looked up): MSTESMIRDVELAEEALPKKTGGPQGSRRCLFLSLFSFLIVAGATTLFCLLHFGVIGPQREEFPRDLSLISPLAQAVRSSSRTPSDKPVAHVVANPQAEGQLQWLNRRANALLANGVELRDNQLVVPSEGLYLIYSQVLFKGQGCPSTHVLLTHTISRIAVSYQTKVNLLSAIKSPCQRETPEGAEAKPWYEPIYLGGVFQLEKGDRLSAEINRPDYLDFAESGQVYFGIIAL
Chain of E-selectin (Homo sapiens) (P16581 whole entry, looked up): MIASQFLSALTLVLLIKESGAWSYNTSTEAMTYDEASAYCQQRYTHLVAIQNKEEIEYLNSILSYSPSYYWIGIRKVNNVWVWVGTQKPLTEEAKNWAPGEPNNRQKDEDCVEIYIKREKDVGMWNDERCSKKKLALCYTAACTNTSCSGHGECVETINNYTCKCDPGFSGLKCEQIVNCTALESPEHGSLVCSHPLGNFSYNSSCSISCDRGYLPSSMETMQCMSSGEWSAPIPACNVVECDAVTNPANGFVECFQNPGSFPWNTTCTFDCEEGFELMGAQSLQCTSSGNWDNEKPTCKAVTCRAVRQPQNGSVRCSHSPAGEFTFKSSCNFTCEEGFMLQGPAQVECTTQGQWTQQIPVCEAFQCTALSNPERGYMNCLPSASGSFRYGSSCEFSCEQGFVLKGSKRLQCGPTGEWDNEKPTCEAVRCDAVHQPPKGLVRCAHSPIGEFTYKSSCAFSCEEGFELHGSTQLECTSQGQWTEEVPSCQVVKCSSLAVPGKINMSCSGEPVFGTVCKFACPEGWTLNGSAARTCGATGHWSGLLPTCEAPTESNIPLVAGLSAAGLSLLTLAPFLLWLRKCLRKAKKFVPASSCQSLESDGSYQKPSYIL

`O=c1n(Cl)c(=O)n(Cl)c(=O)n1Cl`: the outcome in assay [1] is “inactive”; in assay [2], “inactive”; in assay [3], “inactive”; in assay [4], “inactive”; with CD40, CD40 (gene 958) [5], “inactive”; in assay [6] it was “inactive”. Moreover, the outcome in assay [7], in assay [8], in assay [9], in assay [10], in assay [11] and in [12] was inactive. Further, the outcome in [14] was “inactive”; in assay [15] it was “inactive”; with CD40, CD40 (gene 958) [16] it was “inactive”; in assay [18] it was “inactive”. Also, the results for the AC50 in assay [13] and in [17] were 0.966 µM (active) and 11.6 µM (active), respectively.
`Cc1c(COC(=O)[C@@H]2[C@H](/C=C(\Cl)C(F)(F)F)C2(C)C)cccc1-c1ccccc1`: the outcome in assay [1] was “inactive”; in assay [2], “inactive”; in [3], “inactive”; in assay [4], “inactive”; with CD40, CD40 (gene 958) [5], “inactive”; in assay [6], “inactive”. For the same compound, the result in assay [8], in assay [9], in assay [10], in assay [13], in assay [14] and in [15] was inactive. For the same compound, the result in assay [17] was inactive. The AC50 in assay [7] is 5.39 µM (active); in assay [11], 4.57 µM (active); in [12], 3.53 µM (active); with CD40, CD40 (gene 958) [16] it was 16.5 µM (active); in [18], 10.3 µM (active).
In the case of `CC(C)=CC1C(C(=O)OCc2coc(Cc3ccccc3)c2)C1(C)C` (stereo not given), the outcome was “inactive” in assay [1]; “inactive” in [3]; “inactive” in [4]; “inactive” with CD40, CD40 (gene 958) [5]; “inactive” in [7]; “inactive” in assay [8]. Moreover, the outcome in assay [9], in [10], in assay [11], in [12], in assay [13] and in [14] was inactive. The outcome in assay [15] was “inactive”; with CD38, CD38 (gene 952) it was “inactive”; with CD40, CD40 (gene 958) [16] it was “inactive”. For the same compound, the AC50 is 12.1 µM (active) in assay [6]; 11.4 µM (active) in the assay with CD69, CD69 (gene 969); 20 µM (active) in assay [17]; 16.6 µM (active) in assay [18].

The AC50 is the concentration giving half of the maximal activity seen.
